High-throughput results from PubChem BioAssay.
Sampled rows, rich in hits. Any-hit rate of the full collection: about 18%.
HepG2 tox: kills HepG2 cells in TGF-b inhibitor counter-screen. Potency, µM (titrated, usually from 46.1 µM), for the others: top-dose activity change, negative = cytotoxicity, most hits filed as cytotoxic. HepG2 CAGA-GFP viability, ATP luminescence, 18 h. hit rate 0.76% among 410,000; also: potency is read from the fitted curve at half-maximal effect
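HepG2 CAGA-GFP cells (1000/well, DMEM with 1% FBS) received compound, then TGF-beta at 500 pg/mL final, and were incubated 18 hours at 37 degrees C. Viability was read by CellTiter-Glo luminescence. Media-only wells were set as complete cell-killing and DMSO as no toxicity.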
TDP1 cell noCPT: qHTS for Inhibitors of human tyrosyl-DNA phosphodiesterase 1 (TDP1): qHTS in cells in absence of CPT; DT40 Tdp1-/- hTDP1 cells, no CPT, ATP luminescence, 48 h; Potency, µM (highest dose often 46.2 µM), inactives show at the top dose activity change, negative = growth inhibition, usual class: inhibitors; hit rate 15% among 420,000; AID 686978, 2013; also: potency is read from the fitted curve at half-maximal effect; % is scaled to controls: 0 for no effect and ±100 for the full control effect; nearly all actives have a fitted effect of over 55% in size
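Readout: luminescence from CellTiter-Glo after 30 min in the dark at RT. Cells: DT40 Tdp1-/- with stable hTDP1, 400/well. Exposure: compounds alone, ≥48 hr, 37 °C.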
DT40 TDP1 CPT: DT40-hTDP1 cell growth loss with CPT; Potency, µM (top dose mostly 46.2 µM), for inactives: at the highest dose activity change, negative = growth inhibition, hits mostly inhibitors; AID 686979; hit rate 12% among 420,000; chicken DT40 Tdp1-/-;hTDP1 cells + 20 nM CPT, ATP luminescence, 48 h; also: potency is read from the fitted curve at half-maximal effect; % is scaled to controls: 0 for no effect and ±100 for the full control effect; nearly all actives have a fitted effect of over 55% in size
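Chicken DT40 Tdp1-/- cells complemented with human TDP1, 400 cells/well, exposed to compounds plus 20 nM camptothecin for at least 48 h at 37 C; viability read as ATP content by CellTiter-Glo luminescence.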
IL1B secr inh: blocks inflammasome-driven IL-1 beta release. THP-1 LPS/ATP IL-1B secretion, AlphaLISA, 16 h; stronger effect = lower value. activity change, % at 57.5 µM. hit rate 4.7% among 360,000; in the data active = activity change below about -50%; inconclusive = mostly about -30% to -49%; also: % is scaled to controls: 0 for no effect and ±100 for the full control effect
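THP-1 cells pretreated 1 hr with compounds (up to 57.5 uM final), then stimulated with LPS (250 ng/mL final) plus ATP (1.25 mM final); secreted IL-1B measured by AlphaLISA after 16 hr, decreased signal indicating inhibition.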
TDP1 block: TDP1 (human) enzyme inhibition | recombinant TDP1, AlphaScreen DNA substrate cleavage | AID 485290 | hit rate 0.28% among 350,000 | Potency, µM (titrated, usually from 130 µM), without a hit: at the highest dose activity change, negative = inhibition, hits mostly inhibitors | Q9NUW8; also: potency is read from the fitted curve at half-maximal effect; % is scaled to controls: 0 for no effect and ±100 for the full control effect; nearly all actives have a fitted effect of over 40% in size
Target sequence (Q9NUW8 whole entry, looked up): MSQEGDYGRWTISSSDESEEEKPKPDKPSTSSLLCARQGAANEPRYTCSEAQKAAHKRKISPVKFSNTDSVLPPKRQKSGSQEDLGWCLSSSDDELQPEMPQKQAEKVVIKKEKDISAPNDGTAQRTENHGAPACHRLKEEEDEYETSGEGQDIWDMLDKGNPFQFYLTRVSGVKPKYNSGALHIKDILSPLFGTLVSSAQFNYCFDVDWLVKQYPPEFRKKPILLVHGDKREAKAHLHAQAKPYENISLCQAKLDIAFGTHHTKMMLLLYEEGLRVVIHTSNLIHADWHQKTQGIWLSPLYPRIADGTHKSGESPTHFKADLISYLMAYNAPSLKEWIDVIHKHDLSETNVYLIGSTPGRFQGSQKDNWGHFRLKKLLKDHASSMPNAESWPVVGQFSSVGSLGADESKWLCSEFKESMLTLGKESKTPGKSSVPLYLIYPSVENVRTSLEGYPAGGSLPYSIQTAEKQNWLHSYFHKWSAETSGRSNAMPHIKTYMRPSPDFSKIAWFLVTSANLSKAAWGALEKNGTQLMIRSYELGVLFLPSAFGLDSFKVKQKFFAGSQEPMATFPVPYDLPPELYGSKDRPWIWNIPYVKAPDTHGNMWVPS
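Compounds were preincubated with Tdp1 (1 nM final) for 15 min at room temperature before substrate (15 nM final) started a 5 min reaction; beads (10 ug/ml final) were then added for 10 min before AlphaScreen detection.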
TGFb SMAD3 inh: blocks TGF-b signaling; hit rate 1.2% among 410,000; HepG2 CAGA-GFP TGF-b/SMAD3 reporter, GFP fluorescence, 18 h; TGF-beta stimulated, 500 pg/mL final; Potency, µM (titrated, usually from 46.1 µM), for inactives: at the highest dose activity, negative = inhibition, hits mostly inhibitors; also: potency is read from the fitted curve at half-maximal effect; % is scaled to controls: 0 for no effect and ±100 for the full control effect; nearly all actives have a fitted effect of over 65% in size
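First, reporter cells (HEPG2 CAGA-GFP) rested 2 h at 37 degrees C. Next, compounds were pinned in and TGF-beta added to 500 pg/mL final. After 18 h, GFP was imaged per cell and summed per well.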
* = called active by the depositor; [ ] = remark or other dose. Unless noted, calls follow the shape of the dose curve; as a rule, active = well fitted curve in the direction sought with a large enough effect; inconclusive = small, poorly fitted or top-dose-only effect, or another doubt; inactive = no such curve, though single readings can be large; an effect the other way counts as inactive or inconclusive.

What do the screens show for `CCCCCNC(=O)C(c1ccc(C(F)(F)F)cc1)n1c(=O)c(-c2ccco2)nc2ccccc21` (configuration not stated)?
TDP1 cell noCPT: 18µM*; DT40 TDP1 CPT: inconclusive; IL1B secr inh: 59

Results for COc1cc(OC)c(N(C)C(=O)c2sc3nc4n(c(=O)c3c2C)CCCC4)cc1Cl ?
HepG2 tox: -30%; TDP1 cell noCPT: 16µM*; DT40 TDP1 CPT: inconclusive; TDP1 block: 5%; TGFb SMAD3 inh: -21%

Results for COc1ccc(-c2nc3cc(C)ccn3c2NC(=O)c2ccccc2OC)cc1 ?
HepG2 tox: -26%; TDP1 cell noCPT: inconclusive; DT40 TDP1 CPT: inconclusive; IL1B secr inh: 48; TGFb SMAD3 inh: -20%

Results for CC(C)Nc1nc(N)c(C(=O)C23CC4CC(CC(C4)C2)C3)s1 ?
HepG2 tox: -79%; TDP1 cell noCPT: inconclusive; DT40 TDP1 CPT: 21µM*; IL1B secr inh: 24; TDP1 block: 2%; TGFb SMAD3 inh: inconclusive

Results for Cc1ccc(C)c(/C=C2\CCn3c2nc2cc(C(=O)O)ccc2c3=O)c1 ?
HepG2 tox: 1%; TDP1 cell noCPT: inconclusive; DT40 TDP1 CPT: -17%; IL1B secr inh: 18; TGFb SMAD3 inh: 1%

Results for C[C@H](CO)N1C[C@H](C)[C@H](CN(C)C(=O)Nc2ccc(F)cc2)Oc2ccc(NC(=O)NC3CCCCC3)cc2CC1=O ?
HepG2 tox: -13%; TDP1 cell noCPT: -29%; DT40 TDP1 CPT: inconclusive; IL1B secr inh: -9; TDP1 block: 0%; TGFb SMAD3 inh: -19%

How did CCOc1ccccc1NC(=O)Cn1cnc2onc(-c3ccc(F)cc3)c2c1=O do in these assays?
HepG2 tox: 1%; TDP1 cell noCPT: inconclusive; DT40 TDP1 CPT: inconclusive; TDP1 block: -5%; TGFb SMAD3 inh: -3%

Results for CCCCN(CC)CCNC(=O)Cn1c(=O)c2cccn2c2cccnc21 ?
HepG2 tox: -12%; TDP1 cell noCPT: inconclusive; DT40 TDP1 CPT: inconclusive; TDP1 block: -8%; TGFb SMAD3 inh: -30%

What do the screens show for `CC1(C)Cc2c(sc3nc(C4CC4)n(N)c(=O)c23)CO1`?
HepG2 tox: -149%; TDP1 cell noCPT: inconclusive; DT40 TDP1 CPT: -20%; IL1B secr inh: -8; TDP1 block: -1%; TGFb SMAD3 inh: 0%

What do the screens show for `COc1ccc(OC)c(NC(=O)COC(=O)CCC2CCCC2)c1`?
HepG2 tox: -12%; TDP1 cell noCPT: -18%; DT40 TDP1 CPT: 24%; IL1B secr inh: -8; TDP1 block: -2%[56.1 µM]; TGFb SMAD3 inh: 0%

Results for COc1cccc(NC(=O)C2CCC(CNS(=O)(=O)c3cccs3)CC2)c1 (configuration not stated) ?
HepG2 tox: -20%; TDP1 cell noCPT: inconclusive; DT40 TDP1 CPT: -10%; IL1B secr inh: -18; TDP1 block: 3%; TGFb SMAD3 inh: -18%

Results for Clc1ccc(-c2nc3cnccn3c2NC2CCCC2)cc1 ?
HepG2 tox: -6%; TDP1 cell noCPT: 26µM*; DT40 TDP1 CPT: inconclusive; IL1B secr inh: 27; TDP1 block: 4%; TGFb SMAD3 inh: -8%

How did CCc1noc(C)c1C(=O)N(CCC(C)C)c1c(N)n(Cc2ccccc2)c(=O)[nH]c1=O do in these assays?
HepG2 tox: -3%; TDP1 cell noCPT: 11%; DT40 TDP1 CPT: -7%; IL1B secr inh: 10; TDP1 block: 3%; TGFb SMAD3 inh: -12%

Results for O=c1c2ccccc2nc2n1C(CSc1ccc(F)cc1)CS2 (configuration not stated) ?
HepG2 tox: 0%; TDP1 cell noCPT: 3%; DT40 TDP1 CPT: 1%; IL1B secr inh: 14; TDP1 block: 1%; TGFb SMAD3 inh: -2%

How did COc1cccc(-c2nnc3n2N=C(C(C)(C)C)CS3)c1 do in these assays?
HepG2 tox: -16%; TDP1 cell noCPT: 9.2µM*; DT40 TDP1 CPT: 16µM*; IL1B secr inh: -93*; TDP1 block: -1%; TGFb SMAD3 inh: inconclusive

What do the screens show for `O=C(NCCc1ccccc1)c1cccc2c(-c3ccc(F)c(F)c3)coc12`?
HepG2 tox: -4%; TDP1 cell noCPT: -44%; DT40 TDP1 CPT: -44%; IL1B secr inh: -10; TGFb SMAD3 inh: -15%

Results for C[C@H](NC(=O)c1ccc(Cl)cc1)C(=O)OCn1nnc2ccccc2c1=O ?
HepG2 tox: 0%; TDP1 cell noCPT: -24%; DT40 TDP1 CPT: inconclusive; IL1B secr inh: 3; TDP1 block: 0%; TGFb SMAD3 inh: 2%

How did COc1cccc(CNC(=O)CSc2ccc(-c3sc(-c4ccccc4)nc3C)nn2)c1 do in these assays?
HepG2 tox: 4%; TDP1 cell noCPT: 18µM*; DT40 TDP1 CPT: inconclusive; TDP1 block: 10%; TGFb SMAD3 inh: 33%

Results for CC(C(=O)c1ccc(Br)cc1)[n+]1cccc2ccccc21 (configuration not stated) ?
HepG2 tox: -30%; TDP1 cell noCPT: 9.2µM*; DT40 TDP1 CPT: 10µM*; IL1B secr inh: 39; TGFb SMAD3 inh: -1%

Results for Cc1cccc(NS(=O)(=O)c2ccc3c(c2)oc(=O)n3C)c1C ?
HepG2 tox: -6%; TDP1 cell noCPT: inconclusive; DT40 TDP1 CPT: -28%; IL1B secr inh: -11; TGFb SMAD3 inh: 31%

What do the screens show for `COc1ccc(C(C(=O)NC2CCCCC2)n2c(=O)c(-c3cc4ccccc4[nH]3)nc3ccccc32)cc1` (configuration not stated)?
TDP1 cell noCPT: 15µM*; DT40 TDP1 CPT: inconclusive; IL1B secr inh: 27

What do the screens show for `O=C1c2cc(Cl)ccc2OC2(CCNCC2)C12CC(c1ccccc1)=NO2` (configuration not stated)?
HepG2 tox: -60%; TDP1 cell noCPT: 16µM*; DT40 TDP1 CPT: 21µM*; IL1B secr inh: inconclusive; TDP1 block: 5%; TGFb SMAD3 inh: inconclusive

Results for CC(C)(C)OC(=O)NS(=O)(=O)Nc1ccccc1Br ?
HepG2 tox: 2%; TDP1 block: 0%; TGFb SMAD3 inh: 6%

What do the screens show for `Cc1nn(-c2ccccc2)c(N)c1C1(O)C(=O)N(C)c2ccccc21` (configuration not stated)?
HepG2 tox: -8%; TDP1 cell noCPT: inconclusive; DT40 TDP1 CPT: 23µM*; IL1B secr inh: 10; TDP1 block: 0%; TGFb SMAD3 inh: inconclusive

Results for COc1ccc(/C=N/NC(=S)Nc2ccccc2)cc1COc1cccc(C)c1C ?
HepG2 tox: -4%; TDP1 cell noCPT: inconclusive; DT40 TDP1 CPT: inconclusive; IL1B secr inh: 15; TGFb SMAD3 inh: 11%
